Screens deposited in PubChem BioAssay by National Center for Advancing Translational Sciences (NCATS).
A selection: hits, their analogues and other compounds. The true share with any hit is near 4%.
TSHR agonist: agonists of human thyroid stimulating hormone receptor. P16473. HEK293-CNG-TSHR cells (CNG channel as cAMP sensor), membrane potential dye, cAMP. Potency, µM (series often up to 57.1 µM), without a hit: top-dose activation, hits mostly activators. 73,000 tested, 0.48% active; active = well fitted activation curve with a large enough effect in the main read-out, with a control signal flat, not every such curve was filed as active; inconclusive = small, poorly fitted or top-dose-only effect, or a change in a side signal; inactive = no such curve, though single readings can be large or run the other way; % of control where 0% means no effect;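 also: the control signal comes from parental cells without the receptor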
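HEK 293 cells stably expressing TSHR and a cAMP-gated CNG channel; parental CNG-only cells as counterscreen. Cells preloaded 60 min with membrane potential dye plus 100 uM RO 20-1724, then compound 30 min; fluorescence read at 590 nm.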
GBA activity: human lysosomal glucosylceramidase modulation; P04062; purified enzyme, resorufin glucoside fluorescence (screen aimed at inhibitors), 20 min; Potency, µM; 48,000 tested, 1.1% active; AID 360; in the data active = potency below about 15 µM; inconclusive = mostly about 16 µM to 33 µM;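 also: the screen sought inhibitors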
Target sequence (P04062 whole entry, looked up): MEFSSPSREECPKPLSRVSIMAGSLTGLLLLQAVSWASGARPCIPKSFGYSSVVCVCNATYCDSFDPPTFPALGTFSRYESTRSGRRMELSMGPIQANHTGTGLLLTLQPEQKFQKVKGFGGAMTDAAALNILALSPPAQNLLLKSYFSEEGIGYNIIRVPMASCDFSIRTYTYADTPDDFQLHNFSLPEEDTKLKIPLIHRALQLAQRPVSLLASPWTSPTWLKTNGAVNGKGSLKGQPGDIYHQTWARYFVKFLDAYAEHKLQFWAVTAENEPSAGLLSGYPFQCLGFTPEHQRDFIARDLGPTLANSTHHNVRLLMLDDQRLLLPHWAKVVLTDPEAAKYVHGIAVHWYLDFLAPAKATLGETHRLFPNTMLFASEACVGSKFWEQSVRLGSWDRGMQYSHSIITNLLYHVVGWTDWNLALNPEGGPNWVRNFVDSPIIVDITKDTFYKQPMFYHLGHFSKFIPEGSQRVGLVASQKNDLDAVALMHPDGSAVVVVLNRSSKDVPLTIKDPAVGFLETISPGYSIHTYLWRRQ
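Normal human glucocerebrosidase (0.2 nM final) was assayed with resorufin β-D-glucopyranoside (30 uM final) in 50mM citric acid/KH2PO4, 10mM sodium taurocholate, 0.01% tween-20, pH 5.9. Compounds were titrated; fluorescence (Ex 548, Em 600) read after 20 min at RT.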
Bst PK mod: pyruvate kinase (B. stearothermophilus) modulation | purified pyruvate kinase, luminescence ATP production; ribose 5-phosphate activator present at AC10 | 51,000 tested, 1.2% active | Potency, µM; in the data active = potency below about 11 µM; inconclusive = mostly about 12 µM to 25 µM;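 the screen sought inhibitors and activators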;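 also: scaled between full activation by ribose 5 phosphate and full inhibition by luteolin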
HEK293 cAMP cs: parental HEK293 cAMP activation (counter-screen) | Potency, µM (highest dose often 57.1 µM), without a hit: top-dose activation, usual class: activators | AID 938 | parental HEK293 CNG cAMP sensor, membrane potential fluorescence | 73,000 tested, 2.5% active; active = well fitted activation curve with a large enough effect; inconclusive = small, poorly fitted or top-dose-only effect; inactive = no such curve, though single readings can be large or run the other way; also: % of control where 0% means no effect; nearly all actives have a fitted effect of over 55% in size
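Counterscreen for endogenous-receptor signalling: CNG-channel HEK 293 cells report cAMP rise by membrane depolarization. After 60 min dye equilibration with 100 uM RO 20-1724, compounds incubated 30 min before bottom-read fluorescence at 590 nm.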
The depositor's hits bear a star; [ ] = remark or other dose. Potency is read from the fitted curve at half-maximal effect.

Cn1c(C(=O)NCc2cccnc2)cc2sc(Cl)cc21 was read as TSHR agonist inconclusive and HEK293 cAMP cs 25.1µM*.
For Cc1ccc2cc(C#N)c(NCc3ccco3)nc2c1 the results were TSHR agonist -4.8%, GBA activity 11.5*, Bst PK mod >57 and HEK293 cAMP cs 7.9%.
Cc1cc(C(=O)OCC(=O)NCc2ccco2)c(C)n1-c1ccc(F)cc1 was read as TSHR agonist inconclusive, GBA activity >76.9, Bst PK mod >57 and HEK293 cAMP cs 15.8µM*.
For O=NN(Cc1ccc(Cl)cc1)[C@@H](C(=O)O)c1ccccc1 the results were TSHR agonist 5.4%[11.4 µM] and HEK293 cAMP cs -0.7%[11.4 µM].
`CCOC(=O)c1ccc(Nc2cc(C)nc(N3CCOCC3)n2)cc1` gave TSHR agonist -10.3%, GBA activity 8.47*, Bst PK mod 1.52* and HEK293 cAMP cs 0.3%.
NCC[C@H](N)C(=O)O was read as TSHR agonist 3.2%[11.4 µM] and HEK293 cAMP cs -27.8%[11.4 µM].
For Cc1c(N=C=O)cccc1N=C=O the results were TSHR agonist 3.0% and HEK293 cAMP cs 9.9%.
`CC1=CC(=O)CC(C)(C)[C@@]1(O)/C=C\C(C)=C\C(=O)O` gave TSHR agonist 2.8% and HEK293 cAMP cs -1.1%.
For O=C1CC(c2cccc(Cl)c2)Cc2nc(N3CCN(c4ccccc4)CC3)ncc21 (stereo unspecified) the results were TSHR agonist inconclusive, GBA activity >76.9, Bst PK mod >57 and HEK293 cAMP cs inconclusive.
Cc1cc(=O)oc2cc(O)c(CN(C)CC(=O)O)cc12 was read as TSHR agonist 9.4%[11.4 µM] and HEK293 cAMP cs 10.2%[11.4 µM].
Screening CCOC(=O)c1cc(NC(=O)NCc2ccco2)c(C)nc1C returned TSHR agonist 10µM*, GBA activity >76.9, Bst PK mod >57 and HEK293 cAMP cs -6.9%[2.29 µM].
Screening CC(C)OC(=O)CN1CCN(C2c3ccccc3-c3ccccc32)CC1 returned TSHR agonist 25.1µM*, GBA activity >76.9, Bst PK mod >57 and HEK293 cAMP cs 19.4%.
`O=C1c2ccccc2C(=O)N1Cc1nc2ccccc2o1` gave TSHR agonist -10.2%, GBA activity >76.9 and HEK293 cAMP cs 4.4%.
`CCCC[C@@H]1C[C@H]1C(NC(=O)c1cccs1)c1ccc(-c2ccccc2)cc1` (stereo partly specified) gave HEK293 cAMP cs 17.5%.
For O=C(NCC(c1ccc(F)cc1)N1CCOCC1)c1ccc(Br)o1 (stereo unspecified) the results were TSHR agonist inconclusive, GBA activity >76.9, Bst PK mod >57 and HEK293 cAMP cs 25.1µM*.
For CCOC(=O)c1c(C)oc2ccc(NS(=O)(=O)c3ccc4c5c(cccc35)C(=O)N4)cc12 the results were TSHR agonist 25.1µM*, GBA activity >76.9, Bst PK mod >57 and HEK293 cAMP cs 10.0%.
`COC(=O)[C@@]1(Cc2ccc(OC)cc2)[C@H]2c3cc(C(=O)N4CCCC4)n(CCc4ccc(O)c(O)c4)c3C[C@H]2CN1C(=O)c1ccccc1` gave TSHR agonist 4.3% and HEK293 cAMP cs 5.8%.
Screening N[C@@]1(C(=O)O)CCC[C@@H]1C(=O)O returned TSHR agonist 3.7%[11.4 µM] and HEK293 cAMP cs -2.3%[11.4 µM].
O=C(c1ccc(-n2c(=O)c(=O)[nH]c3ccccc32)cc1)N1CCCN(Cc2ccccc2)CC1 was read as TSHR agonist -1.4% and HEK293 cAMP cs -1.3%.
COc1ccc(CNc2ncnc3ccc(-c4ccccc4CN(C)C)cc23)c(OC)c1 was read as TSHR agonist inconclusive and HEK293 cAMP cs -31.5%.
Cc1nn(-c2nc3ccccc3s2)c(N)c1-c1ccc(Cl)cc1 was read as TSHR agonist -2.9%, GBA activity 10.5*, Bst PK mod 7.81* and HEK293 cAMP cs 1.1%.
O=C(Nc1ncc2c(n1)CC(c1ccccc1)CC2=O)c1ccco1 (stereo unspecified) was read as TSHR agonist 2.9%, GBA activity >76.9, Bst PK mod >57 and HEK293 cAMP cs 5.6%.
CC(C)C(=O)Nc1cc(C(F)(F)F)ccc1N1CCOCC1 was read as TSHR agonist 11.7%, GBA activity >76.9, Bst PK mod >57 and HEK293 cAMP cs 6.3%.
For O=C1c2ccccc2-c2onc3ccc(NCc4ccco4)c1c23 the results were Bst PK mod 5.26*.
COc1ccc(C(c2nnnn2Cc2ccccc2)N2CCN(c3ccccc3)CC2)cc1 (stereo unspecified) was read as TSHR agonist inconclusive, GBA activity >76.9, Bst PK mod >57 and HEK293 cAMP cs inconclusive.
`O=C(c1ccco1)N1c2ccccc2Sc2ccccc21` gave TSHR agonist inconclusive, GBA activity >76.9, Bst PK mod >57 and HEK293 cAMP cs 20µM*.
Screening CCOc1ccc2[nH]c(=O)c(CN(Cc3cccs3)Cc3nnnn3C(C)(C)C)cc2c1 returned TSHR agonist inconclusive, GBA activity inconclusive, Bst PK mod >57 and HEK293 cAMP cs 25.1µM*.
Screening CCCC/C=C/C(NC(=O)OCc1ccccc1Cl)c1ccccc1 (stereo unspecified) returned TSHR agonist 14.5% and HEK293 cAMP cs 27.2%.
Screening O=S(=O)(Nc1ccc2c(c1)OCCO2)c1cccs1 returned TSHR agonist inconclusive, GBA activity >76.9, Bst PK mod 4.21* and HEK293 cAMP cs -53.1%.
Screening C=C[C@@](C)(O)CC[C@H]1[C@]2(C)CCCC(C)(C)[C@H]2CC[C@]1(C)O returned HEK293 cAMP cs -7.1%.
N#Cc1c(C(F)(F)F)cc(-c2ccco2)nc1SCc1ccncc1 was read as TSHR agonist inconclusive, GBA activity >76.9, Bst PK mod >57 and HEK293 cAMP cs inconclusive.
For CCOC(=O)c1cc2sc(C)cc2n1CC(=O)N1CCc2ccccc21 the results were TSHR agonist inconclusive, GBA activity >76.9, Bst PK mod >57 and HEK293 cAMP cs 7.94µM*.
`O=c1c2ccccc2nc2sc3ccccc3n12` gave TSHR agonist -4.9%, GBA activity >76.9, Bst PK mod 6.76* and HEK293 cAMP cs 16.1%.
CN1CCC[C@H](C(=O)OCC(=O)[C@]2(O)CC[C@@H]3[C@H]4CCC5=CC(=O)CC[C@@]5(C)[C@H]4[C@@H](O)C[C@]32C)C1 was read as TSHR agonist -4.9%[11.4 µM] and HEK293 cAMP cs -3.1%[11.4 µM].
For CCC(=O)Oc1ccc(-c2nc(-c3cccnc3)no2)cc1 the results were TSHR agonist -16.0%, GBA activity 7.83*, Bst PK mod inconclusive and HEK293 cAMP cs -11.1%.
Screening N#CCSc1nnc(COc2cccc3ccccc23)n1-c1cccc(Cl)c1 returned TSHR agonist 8.2%, GBA activity inconclusive, Bst PK mod >57 and HEK293 cAMP cs 26.8%.
`COC(=O)[C@@]1(Cc2ccc(F)cc2)[C@H]2c3cc(C(=O)N(C)C)n(CCO)c3C[C@H]2CN1C(=O)c1ccccc1` gave TSHR agonist -3.7% and HEK293 cAMP cs 11.2%.
Screening O=c1cnnc(SCCc2ccccc2)[nH]1 returned TSHR agonist inconclusive, GBA activity >76.9, Bst PK mod >57 and HEK293 cAMP cs 31.6µM*.
O=C(CN(CCc1ccccc1)C(=O)CN1C(=O)COc2ccccc21)NCc1ccco1 was read as TSHR agonist 9.8%, GBA activity >76.9, Bst PK mod >57 and HEK293 cAMP cs 26.4%.
Screening COC(=O)/C=c1/sc2nc3ccccc3n2c1=O returned TSHR agonist -3.0%[11.4 µM], GBA activity inconclusive and HEK293 cAMP cs -1.7%.
`Nc1nc(Nc2cccc(F)c2)nc2ccccc12` gave TSHR agonist inconclusive, GBA activity 12.8*, Bst PK mod 9.38* and HEK293 cAMP cs -51.8%.
